TDP1 cell CPT: growth inhibition of DT40 Tdp1-/-;hTDP1 cells with camptothecin (screen for TDP1 inhibitors); chicken DT40 Tdp1-/-;hTDP1 cells + 20 nM CPT, ATP luminescence, 48 h; hit rate 12% among 420,000; AID 686979; Potency, µM (series often up to 46.2 µM), actives largely listed as inhibitors; note: nearly all actives have a fitted effect of over 55% in size
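Chicken DT40 Tdp1-/- cells complemented with human TDP1, 400 cells/well, exposed to compounds plus 20 nM camptothecin for at least 48 h at 37 C; viability read as ATP content by CellTiter-Glo luminescence.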
HT1080 IDH1KD tx: kills HT-1080 cells with IDH1 knockdown | HT-1080 IDH1 knockdown viability, ATP luminescence, 48 h | Potency, µM (doses to about 46.1 µM), actives largely listed as cytotoxic | hit rate 2% among 360,000 | AID 686971
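IDH1KD HT-1080 cells, 750/well, RPMI + 5% FBS; compound pinned after 2 h settling; 48 h, 37 °C; CellTiter-Glo luminescence; % activity normalised to DMSO and no-cell wells; curves fitted, classed by r2 and efficacy.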
TGFb SMAD3 inh: inhibitors of TGF-b signaling. HepG2 CAGA-GFP TGF-b/SMAD3 reporter, GFP fluorescence, 18 h; TGF-beta stimulated, 500 pg/mL final. hit rate 1.2% among 410,000. Potency, µM (titrated, usually from 46.1 µM), actives largely listed as inhibitors. AID 588855; note: nearly all actives have a fitted effect of over 65% in size
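Per well, imaged GFP fluorescence of HEPG2 CAGA-GFP cells gives the signal; cells get compound, then TGF-beta (500 pg/mL final), 18 h at 37 degrees C; %Activity versus -TGF-beta and +DMSO controls.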
HT1080NT lethal: kills 2HG-producing HT-1080-NT fibrosarcoma cells; hit rate 1.6% among 360,000; HT-1080-NT fibrosarcoma viability, CellTiter-Glo ATP luminescence, 48 h; AID 686970; Potency, µM (top dose mostly 46.1 µM), most hits filed as cytotoxic;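 note: NT is the 2HG producing partner of a matched IDH1 knockdown line; nearly all actives have a fitted effect of over 55% in size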
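Viability of the 2HG-overproducing fibrosarcoma line after 48 hours of compound exposure at 37 degrees C was determined by luminescence with CellTiter-Glo, and concentration-effect curves were then fitted and categorized.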
DT40 TDP1 no CPT: qHTS for Inhibitors of human tyrosyl-DNA phosphodiesterase 1 (TDP1): qHTS in cells in absence of CPT; DT40 Tdp1-/- hTDP1 cells, no CPT, ATP luminescence, 48 h; Potency, µM (top dose mostly 46.2 µM), usual class: inhibitors; hit rate 15% among 420,000; note: nearly all actives have a fitted effect of over 55% in size
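DT40 Tdp1-/-;hTDP1 cells, no CPT (DMSO vehicle only), 400 cells/well; compounds pin-transferred; ≥48 hr, 37 °C; CellTiter-Glo 30 min RT dark, luminescence read.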
HepG2 tox: HepG2 cytotoxicity, counter-screen for TGF-b inhibitors | HepG2 CAGA-GFP viability, ATP luminescence, 18 h | Potency, µM (top dose mostly 46.1 µM), most hits filed as cytotoxic | hit rate 0.76% among 410,000
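HepG2 CAGA-GFP cells (1000/well, DMEM with 1% FBS) received compound, then TGF-beta at 500 pg/mL final, and were incubated 18 hours at 37 degrees C. Viability was read by CellTiter-Glo luminescence. Media-only wells were set as complete cell-killing and DMSO as no toxicity.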
A number is an active result; i = inactive; ? = inconclusive; nt = no result given. An excerpt weighted towards active compounds, which were near 17% of everything screened. Calls come from the whole dose curve; as a rule, active = well fitted curve in the direction sought with a large enough effect; inconclusive = small, poorly fitted or top-dose-only effect, or another doubt; inactive = no such curve, though single readings can be large; an effect the other way counts as inactive or inconclusive.

SMILES | TDP1 cell CPT | HT1080 IDH1KD tx | TGFb SMAD3 inh | HT1080NT lethal | DT40 TDP1 no CPT | HepG2 tox
Cc1cccc(-n2ncc(C(=O)NCc3ccc4c(c3)OCO4)c2C2CCN(C(=O)OC(C)(C)C)CC2)c1 | ? | nt | i | nt | ? | i
CCc1ccc(N2CC(C(=O)Nc3ccccc3F)CC2=O)cc1 (stereo not drawn) | i | i | i | i | i | i
CCOCCCn1c(SCC(=O)Nc2ccccc2Cl)nc2c(oc3ccccc32)c1=O | ? | nt | i | nt | 7.31µM | i
CCCOc1ccc(/C=C/C(=O)NCc2ccccc2)cc1 | ? | i | i | i | ? | i
CCOc1ccc(C(=O)NCC(c2ccc3c(c2)OCO3)N2CCN(c3ccccc3F)CC2)cc1 (stereo not drawn) | 16.4µM | nt | ? | nt | 20.6µM | i
O=C1CC2c3ccccc3CCN2C(=O)CN1Cc1ccccc1 (stereo not drawn) | i | i | i | ? | i | i
CC(=O)N1CCCc2cc(S(=O)(=O)Nc3ccccc3C)ccc21 | i | i | i | i | i | i
CC(=O)Oc1ccc(C23c4ccccc4C2(OC(C)=O)c2cc(OC(C)=O)ccc23)cc1 (stereo not drawn) | 23.1µM | 7.31µM | ? | 7.31µM | ? | i
COc1ccc(C2=Nc3ccccc3N(C(=O)Cc3cc(OC)cc(OC)c3)C2C(=O)NC(C)C)cc1 (stereo not drawn) | ? | i | nt | i | i | nt
COc1ccc(CCNC(=O)c2ccc(Nc3nc4ccccc4n4nnnc34)cc2)cc1OC | i | nt | i | nt | ? | i
C/C(=N/NC(=O)COc1cc(C)ccc1C(C)C)C(=O)O | i | 6.5µM | i | ? | i | i
COc1cccc(OCc2nc3ccccc3n2Cc2ccccc2)c1 | ? | nt | ? | nt | 18µM | i
CC(C)C1OC(c2cccc(NC(=O)c3cccs3)c2)OCC1(C)C (stereo not drawn) | ? | ? | ? | ? | 23µM | i
O=C(COc1ccc(F)cc1)NCC1(N2CCOCC2)CCCCC1 | ? | i | i | i | i | i
O=C1C=CC(=O)C(C2=C3C(=O)N(CCc4ccccc4)CC(=O)N3CCC2)=C1 | 1.3µM | ? | ? | i | 1.3µM | i
Cc1ccc(C)c(Nc2nn3c(=O)c4ccc(C(=O)NCc5cccs5)cc4nc3s2)c1 | ? | nt | 5µM | nt | 15µM | 6.3µM
CCCCCCCCN1C(=O)[C@H](CC(=O)N2CCN(C(=O)c3ccco3)CC2)C[C@@]2(C(=O)OC)CC(C)(C)CC=C12 | 12µM | ? | nt | ? | 15µM | nt
Cc1cccc2sc(N(CCCN3CCOCC3)C(=O)CS(=O)(=O)c3ccc(F)cc3)nc12 | i | i | i | i | i | i
C[C@H]1CN=C(Nc2ccccc2)N1CC1CCCCCC1 | 18µM | i | i | i | 13µM | i
Cc1cc(-n2c(C)cc(C(=O)CSc3ccccn3)c2C)no1 | ? | i | i | i | ? | i
COc1ccc(C(=O)NCc2ccc(-c3nc4ccccc4s3)cc2)cc1 | i | i | i | i | i | i
COc1ccc(N/C(C)=C/C(=O)c2ccccc2)cc1 | i | i | i | i | i | i
COc1ccc(-c2c(C#N)c(SCC(=O)Nc3ccccc3)nc3c2CCCC3)cc1 | 26µM | i | i | i | ? | i
O=C(NC1CC1)c1cccc(Nc2ccc(-c3ccc4c(c3)OCCO4)nn2)c1 | 20.6µM | ? | i | ? | 11.6µM | i
CNC(=O)C[C@H]1C(=O)N(c2ccccc2)C[C@@H]1C | i | i | i | i | i | i
SMILES | TDP1 cell CPT | HT1080 IDH1KD tx | TGFb SMAD3 inh | HT1080NT lethal | DT40 TDP1 no CPT | HepG2 tox
O=C(Nc1ccc2nc(SCCOc3ccccc3Cl)sc2c1)c1ccc2c(c1)OCO2 | ? | nt | i | nt | ? | i
Cc1cc(=O)[nH]c2nc3ccccc3n12 | i | i | i | i | i | i
CCOC(=O)c1cnc2c(C)cc(C)cc2c1Nc1cccc(C(=O)O)c1 | 13µM | nt | i | nt | 15µM | i
CCc1nnc(NC(=O)CSc2nnc(-c3cc4ccccc4cc3O)n2CC)s1 | i | i | ? | i | ? | i
CN1CCN(c2ccccc2NC(=O)c2ccc(-c3ccc(Cl)cc3Cl)o2)CC1 | 21µM | i | i | i | 23µM | i
CC(NC(=O)C(=O)Nc1c2c(nn1-c1ccc(F)cc1)CSC2)c1ccccc1 (stereo not drawn) | i | nt | i | nt | 8.2µM | i
CCCCc1cc(=O)oc2c(C)c(OCC(=O)NCC3CCC(C(=O)O)CC3)ccc12 (stereo not drawn) | i | i | i | i | i | i
N#Cc1cccc(NC(=O)Nc2cccs2)c1 | ? | i | i | i | 16µM | i
O=C(O)COc1ccc(CCNS(=O)(=O)c2ccccc2)s1 | i | nt | nt | nt | i | nt
O=C1C2C3c4ccccc4C(c4ccccc43)C2C(=O)N1Cc1ccccn1 (stereo not drawn) | 23.1µM | i | i | i | 23.1µM | i
O=[N+]([O-])c1ccc2c(c1)N([O-])C1(CCCCC1)[N+]2=O | 25.9µM | i | i | i | ? | i
CC1(C)OCC(COC(=O)Nc2cccnc2)([N+](=O)[O-])CO1 | i | i | i | i | i | i
CCOc1ccc(NC(=O)C(=O)NCC(c2cccnc2)N2CCc3ccccc32)cc1 (stereo not drawn) | 4.1µM | nt | ? | nt | 3.7µM | i
Cc1nc2c3cc(F)ccc3n(Cc3ccc(F)cc3)c2s1 | ? | ? | i | i | 8.2µM | i
CCOc1ccc(-c2nnc(NC(=O)c3ccc(OCC(C)C)c(OC)c3)o2)cc1 | 5.8µM | i | i | i | 6.5µM | i
Cc1cccc(N(CC(=O)NCCc2ccccc2)C(=O)CCC(=O)Nc2ccccn2)c1C | i | i | i | i | ? | i
COc1ccc(NC(=O)C(=O)NCCc2sc(-c3ccc(Cl)cc3)nc2C)cc1 | i | nt | i | nt | i | i
Cc1noc(C)c1COc1ccccc1C(=O)N1CCN(S(=O)(=O)c2ccccc2C(F)(F)F)CC1 | ? | i | ? | i | ? | i
O=C(NCc1ccccc1)C(=O)Nc1c2c(nn1-c1ccccc1)CSC2 | 16.4µM | nt | ? | nt | 18.4µM | i
Nc1nc(Cl)cc(N2CCC(c3cc(-c4ccc(Cl)cc4Cl)n[nH]3)CC2)n1 | 4.1µM | ? | ? | ? | 4.1µM | i
